Experimental data: PubChem BioAssay (NCATS)
Inconclusive results are not listed. Calls of active or inactive are those of the source. Calls come from the whole dose curve; as a rule, active = well fitted cell-killing curve with a large enough effect; inconclusive = small, poorly fitted or top-dose-only effect, or effect the other way; inactive = flat fitted curve, though single readings scatter.

Tests used:
Assay in all cases: Primary qHTS to identify gynecologic anti-cancer compounds using libraries of approved drugs and bioactive compounds (AID 1345084); note: nearly all actives have a fitted effect of over 55% in size
C33A = conditions: Gynecologic cancer cell panel viability, ATPlite luminescence, 48 h; series mostly up to 57.5 µM
Outline: (§1)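 Five-point cytotoxicity, 48 h drug exposure at 37 C, 5% CO2, on cells seeded 16 h beforehand. ATP content read by ATPlite luminescence.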

CAOV3 = conditions: Gynecologic cancer cell panel viability, ATPlite luminescence, 48 h; series mostly up to 57.5 µM
Outline: as §1

CASKI = conditions: Gynecologic cancer cell panel viability, ATPlite luminescence, 48 h; series mostly up to 57.5 µM
Outline: as §1

Es-2 = conditions: Gynecologic cancer cell panel viability, ATPlite luminescence, 48 h; series mostly up to 57.5 µM
Outline: as §1

HeLa = conditions: Gynecologic cancer cell panel viability, ATPlite luminescence, 48 h; series mostly up to 57.5 µM
Outline: as §1

Hek293T = conditions: Gynecologic cancer cell panel viability, ATPlite luminescence, 48 h, control line for the selectivity index; series mostly up to 57.5 µM
Outline: as §1

JEG-3 = conditions: Gynecologic cancer cell panel viability, ATPlite luminescence, 48 h; series mostly up to 57.5 µM
Outline: as §1
% is set by controls: 0 for no effect and ±100 for the full control effect.

c1nc(NC2CCCCCC2)c2cc(CNC[C@H]3CCCO3)sc2n1
inactive: Potency (C33A) | Potency (CAOV3) | Potency (CASKI) | Potency (Es-2) | Potency (HeLa) | Potency (Hek293T) | Potency (JEG-3)

C[C@@H]1O[C@@H](O[C@H]2[C@H](O)[C@@H](O)[C@H](OC[C@H]3O[C@@H](OC(=O)[C@]45CCC(C)(C)C[C@H]4C4=CCC6[C@@]7(C)C[C@H](O)[C@H](O[C@@H]8O[C@H](CO)[C@@H](O)[C@H](O)[C@H]8O)[C@@](C)(C(=O)O)C7CC[C@@]6(C)[C@]4(C)CC5)[C@H](O[C@@H]4O[C@H](CO)[C@@H](O)[C@H](O)[C@H]4O)[C@@H](O)[C@@H]3O)O[C@@H]2CO)[C@H](O)[C@H](O)[C@H]1O (some centres undefined)
inactive: activity change, negative = cytotoxicity (C33A) 4.28% [at 6.55 µM] | activity change, negative = cytotoxicity (CAOV3) 11.2% [at 6.55 µM] | activity change, negative = cytotoxicity (CASKI) 9.67% [at 6.55 µM] | activity change, negative = cytotoxicity (Es-2) 9.17% [at 6.55 µM] | activity change, negative = cytotoxicity (HeLa) 0.162% [at 6.55 µM] | activity change, negative = cytotoxicity (Hek293T) 3.11% [at 6.55 µM] | activity change, negative = cytotoxicity (JEG-3) -3.92% [at 6.55 µM]

COc1cc(C2Oc3c(O)cc(CCCO)cc3C2CO)ccc1O[C@H]1O[C@H](C)[C@@H](O)[C@H](O)[C@@H]1O (some centres undefined)
inactive: Potency (C33A) | Potency (CAOV3) | Potency (CASKI) | Potency (Es-2) | Potency (HeLa) | Potency (Hek293T) | Potency (JEG-3)

C=CC(C)(O)CC/C=C(\C)C(=O)OC1CC2(C(=O)O)CCC3(C)C(=CCC4C5(C)CCC(OC6OC(COC7OCC(O)C(O)C7O)C(O)C(OC7OCC(O)C(O)C7O)C6OC6OC(CO)C(O)C(O)C6OC6OCC(O)C(O)C6O)C(C)(C)C5CCC43C)C2CC1(C)C (centres undefined)
inactive: activity change, negative = cytotoxicity (C33A) 0.0336% [at 6.55 µM] | activity change, negative = cytotoxicity (CAOV3) 2.82% [at 6.55 µM] | activity change, negative = cytotoxicity (CASKI) 0.559% [at 6.55 µM] | activity change, negative = cytotoxicity (Es-2) 6.29% [at 6.55 µM] | activity change, negative = cytotoxicity (HeLa) 13.4% [at 6.55 µM] | activity change, negative = cytotoxicity (Hek293T) -1.17% [at 6.55 µM] | activity change, negative = cytotoxicity (JEG-3) -1.3% [at 6.55 µM]

C=C(C(=O)O)C1CCC(C)C2CCC(=O)OC2(C)C1 (centres undefined)
inactive: Potency (C33A) | Potency (CAOV3) | Potency (CASKI) | Potency (Es-2) | Potency (HeLa) | Potency (Hek293T) | Potency (JEG-3)

CC(=O)OC[C@@]12[C@H](O)C[C@]3(C)C(=CCC4[C@@]5(C)CC[C@H](O[C@@H]6O[C@H](C(=O)O)[C@@H](O[C@@H]7O[C@H](CO)[C@@H](O)[C@H](O)[C@H]7O)[C@H](O)[C@H]6O[C@@H]6O[C@H](CO)[C@@H](O)[C@H](O)[C@H]6O)[C@](C)(CO)C5CC[C@]43C)[C@@H]1CC(C)(C)[C@@H](OC(C)=O)[C@@H]2O (some centres undefined)
inactive: activity change, negative = cytotoxicity (C33A) -7.61% [at 11.6 µM] | activity change, negative = cytotoxicity (CAOV3) 8.05% [at 11.6 µM] | activity change, negative = cytotoxicity (CASKI) 5.42% [at 11.6 µM] | activity change, negative = cytotoxicity (Es-2) 3.37% [at 11.6 µM] | activity change, negative = cytotoxicity (HeLa) 2.68% [at 11.6 µM] | activity change, negative = cytotoxicity (Hek293T) 0.0542% [at 11.6 µM] | activity change, negative = cytotoxicity (JEG-3) -2.75% [at 11.6 µM]

C=CC1(C)CC(OC(=O)C(=C)C(O)COC(C)=O)C(C(=C)C(=O)OC)C(O)C1C(=C)CO (centres undefined)
inactive: Potency (C33A) | Potency (CAOV3) | Potency (CASKI) | Potency (Es-2) | Potency (HeLa) | Potency (Hek293T) | Potency (JEG-3)

CC1=C2C(=O)C=C(CO)[C@@H]2[C@H]2OC(=O)[C@H](C)[C@@H]2[C@@H](O)C1
inactive: Potency (C33A) | Potency (CAOV3) | Potency (CASKI) | Potency (Es-2) | Potency (HeLa) | Potency (Hek293T) | Potency (JEG-3)

CC1CCC2(C)C(CC(O)C(O)C23CO3)C1(C)CCC1=CC(O)OC1=O (centres undefined)
inactive: Potency (C33A) | Potency (CAOV3) | Potency (CASKI) | Potency (Es-2) | Potency (HeLa) | Potency (Hek293T) | Potency (JEG-3)

CC(C)c1cc2c(c(O)c1O[C@@H]1O[C@H](CO)[C@@H](O)[C@H](O)[C@H]1O)CC1(O)CCC(O)C(C)(C)C1CC2 (some centres undefined)
inactive: Potency (C33A) | Potency (CAOV3) | Potency (CASKI) | Potency (Es-2) | Potency (HeLa) | Potency (Hek293T) | Potency (JEG-3)

CCCCN(CCCC)C(=O)CN1C[C@H](c2ccc3c(c2)OCO3)[C@@H](C(=O)O)[C@@H]1c1ccc(OC)cc1
inactive: Potency (C33A) | Potency (CAOV3) | Potency (CASKI) | Potency (Es-2) | Potency (HeLa) | Potency (Hek293T) | Potency (JEG-3)

O=C(CCO[C@@H]1O[C@H](CO)[C@@H](O)[C@H](O)[C@H]1O)c1ccc(O)cc1
inactive: Potency (C33A) | Potency (CAOV3) | Potency (CASKI) | Potency (Es-2) | Potency (HeLa) | Potency (Hek293T) | Potency (JEG-3)

CC1(C)CCC(C)(C)c2cc3c(cc21)Sc1ccccc1N=C3c1ccc(C(=O)O)cc1
inactive: Potency (C33A) | Potency (CAOV3) | Potency (CASKI) | Potency (Es-2) | Potency (HeLa) | Potency (Hek293T) | Potency (JEG-3)

CC(O)(CC(=O)O)CC(=O)O[C@@H]1[C@@H](O)[C@H](OCCc2ccccc2)O[C@H](CO)[C@H]1O (some centres undefined)
inactive: Potency (C33A) | Potency (CAOV3) | Potency (CASKI) | Potency (Es-2) | Potency (HeLa) | Potency (Hek293T) | Potency (JEG-3)

CC(C)C1=CC2=CCC3[C@](C)(CCC[C@@]3(C)C(=O)O)C2CC1O (some centres undefined)
inactive: Potency (C33A) | Potency (CAOV3) | Potency (CASKI) | Potency (Es-2) | Potency (HeLa) | Potency (Hek293T) | Potency (JEG-3)

CC1CC(=O)C2=C(O1)OC1(C)CCC3C(C)(C)C=CC(=O)C3(C)C1C2 (centres undefined)
inactive: Potency (C33A) | Potency (CAOV3) | Potency (CASKI) | Potency (Es-2) | Potency (HeLa) | Potency (Hek293T) | Potency (JEG-3)

CCCCCCc1cccc(NC(=O)[C@H](N)CCP(=O)(O)O)c1
inactive: activity change, negative = cytotoxicity (C33A) 10.1% [at 11.6 µM] | activity change, negative = cytotoxicity (CAOV3) 5.39% [at 11.6 µM] | activity change, negative = cytotoxicity (CASKI) 0.791% [at 11.6 µM] | activity change, negative = cytotoxicity (Es-2) 1.07% [at 11.6 µM] | activity change, negative = cytotoxicity (HeLa) 2.94% [at 11.6 µM] | activity change, negative = cytotoxicity (Hek293T) -0.817% [at 11.6 µM] | activity change, negative = cytotoxicity (JEG-3) 8.47% [at 11.6 µM]
